Compound activity deposited in PubChem BioAssay by National Center for Advancing Translational Sciences (NCATS).
Shown are actives, neighbours in structure and some others; about 17% of the full set was active somewhere.
DT40 TDP1 no CPT = qHTS for Inhibitors of human tyrosyl-DNA phosphodiesterase 1 (TDP1): qHTS in cells in absence of CPT | hit rate 15% among 420,000 | Potency, µM (doses to about 46.2 µM), for inactives: at the top dose activity change, negative = growth inhibition, actives largely listed as inhibitors | DT40 Tdp1-/- hTDP1 cells, no CPT, ATP luminescence, 48 h; further: on the % scale 0 is the no-effect control and ±100 the full control effect; nearly all actives have a fitted effect of over 55% in size
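Growth of hTDP1-complemented DT40 Tdp1-knockout cells is measured by ATP luminescence after at least 48 hr compound exposure at 37 °C, with DMSO substituting for the 20 nM CPT used in the parallel screen.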
TGFb inhibitor = qHTS for Inhibitors of TGF-b. HepG2 CAGA-GFP TGF-b/SMAD3 reporter, GFP fluorescence, 18 h; TGF-beta stimulated, 500 pg/mL final. Potency, µM (series often up to 46.1 µM), for inactives: top-dose activity, negative = inhibition, most hits filed as inhibitors. hit rate 1.2% among 410,000; further: on the % scale 0 is the no-effect control and ±100 the full control effect; nearly all actives have a fitted effect of over 65% in size
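TGF-beta reporter screen: HEPG2 CAGA-GFP, 1% FBS, 500 pg/mL TGF-beta final, 18 h; per-cell GFP summed per well; curves fitted and categorized by class.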
HT1080-NT tox = qHTS for induction of synthetic lethality in tumor cells producing 2HG: qHTS for the HT-1080-NT fibrosarcoma cell line. HT-1080-NT fibrosarcoma viability, CellTiter-Glo ATP luminescence, 48 h. Potency, µM (series often up to 46.1 µM), for inactives: at the top dose activity, negative = less viability, usual class: cytotoxic. hit rate 1.6% among 360,000;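 further: NT is the 2HG producing partner of a matched IDH1 knockdown line; 0% = DMSO-treated cells and -100% = media-only wells without cells; nearly all actives have a fitted effect of over 55% in size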
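Toxicity toward the 2HG-producing NT line was scored as %Activity, normalised to DMSO and no-cell wells, from CellTiter-Glo luminescence after 48 hours' treatment.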
HT1080 IDH1KD tx = qHTS for induction of synthetic lethality in tumor cells producing 2HG: qHTS for the HT-1080-IDH1KD cell line | HT-1080 IDH1 knockdown viability, ATP luminescence, 48 h | Potency, µM (highest dose often 46.1 µM), for the others: at the top dose activity, negative = toxicity, hits mostly cytotoxic | hit rate 2% among 360,000 | AID 686971, 2013;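 further: 0% = DMSO wells and -100% = cell-free medium wells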
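% activity derives from luminescence (CellTiter-Glo), normalised to DMSO and no-cell wells. HT-1080-IDH1KD cells, 750/well, had 48 h compound exposure at 37 °C.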
TDP1 cell CPT = qHTS for Inhibitors of human tyrosyl-DNA phosphodiesterase 1 (TDP1): qHTS in cells in presence of CPT | Potency, µM (highest dose often 46.2 µM), inactives show at the top dose activity change, negative = growth inhibition, hits mostly inhibitors | hit rate 12% among 420,000 | AID 686979, 2013 | chicken DT40 Tdp1-/-;hTDP1 cells + 20 nM CPT, ATP luminescence, 48 h; further: on the % scale 0 is the no-effect control and ±100 the full control effect; nearly all actives have a fitted effect of over 55% in size
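Chicken DT40 Tdp1-/- cells complemented with human TDP1, 400 cells/well, exposed to compounds plus 20 nM camptothecin for at least 48 h at 37 C; viability read as ATP content by CellTiter-Glo luminescence.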
HepG2 tox = qHTS for Inhibitors of TGF-b: Cytotox Counterscreen; HepG2 CAGA-GFP viability, ATP luminescence, 18 h; Potency, µM (series often up to 46.1 µM), inactives show top-dose activity change, negative = cytotoxicity, hits mostly cytotoxic; hit rate 0.76% among 410,000; AID 588856, 2011
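HepG2 CAGA-GFP cells (1000/well, DMEM with 1% FBS) received compound, then TGF-beta at 500 pg/mL final, and were incubated 18 hours at 37 degrees C. Viability was read by CellTiter-Glo luminescence. Media-only wells were set as complete cell-killing and DMSO as no toxicity.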
Numbers without * were called inactive; [ ] = remark or other dose. The call rests on the fitted dose curve; in most records, active means well fitted curve in the direction sought with a large enough effect; inconclusive means small, poorly fitted or top-dose-only effect, or another doubt; inactive means no such curve, though single readings can be large; an effect the other way counts as inactive or inconclusive. Potency means the concentration at half of the fitted maximal effect.

What do the screens show for `COc1ccc(CCN2C(=O)C3C4C=CC(C4)C3C2=O)cc1OC` (stereo unspecified)?
DT40 TDP1 no CPT: -0.5%; TGFb inhibitor: -2.6%; HT1080-NT tox: 7.4%; HT1080 IDH1KD tx: 14.2%; TDP1 cell CPT: -24.0%; HepG2 tox: -0.2%

Results for CCOC(=O)c1cccc(Nc2ccc3cc(S(=O)(=O)N4CCCCC4)ccc3n2)c1 ?
DT40 TDP1 no CPT: 20.6µM*; TGFb inhibitor: inconclusive; TDP1 cell CPT: 23.1µM*; HepG2 tox: -19.3%

How did CCn1ncc(S(=O)(=O)Nc2cc(Cl)ccc2C)c1C do in these assays?
DT40 TDP1 no CPT: -0.5%; TGFb inhibitor: -1.5%; HT1080-NT tox: -0.8%; HT1080 IDH1KD tx: -1.5%; TDP1 cell CPT: -5.1%; HepG2 tox: -4.3%

What do the screens show for `O=C(NCCOc1ccc(Cl)cc1)c1ccc2c(c1)OCCO2`?
DT40 TDP1 no CPT: -28.2%; TGFb inhibitor: 4.9%; HT1080-NT tox: -1.1%; HT1080 IDH1KD tx: -3.6%; TDP1 cell CPT: -3.1%; HepG2 tox: 2.0%

What do the screens show for `O=C(O)CC1(CC(=O)Nc2ccc3ccccc3n2)CCCCC1`?
DT40 TDP1 no CPT: 1.4%; TGFb inhibitor: 4.4%; HT1080-NT tox: 0.0%; HT1080 IDH1KD tx: 6.8%; TDP1 cell CPT: 15.4%; HepG2 tox: -0.9%

How did COc1ccc(C(=O)/C=C/c2cn(CC(O)CN(CC(C)C)CC(C)C)c3ccccc23)cc1 (stereo unspecified) do in these assays?
DT40 TDP1 no CPT: 16.4µM*; TGFb inhibitor: -5.9%; TDP1 cell CPT: 14.6µM*; HepG2 tox: -18.8%

Results for CC1(c2nnc(-c3cccc(Cl)c3)o2)CC(c2ccc(Cl)cc2)=NO1 (stereo unspecified) ?
DT40 TDP1 no CPT: -28.9%; TGFb inhibitor: 15.8µM*; HT1080-NT tox: 8.4%; HT1080 IDH1KD tx: 6.7%; TDP1 cell CPT: -27.4%; HepG2 tox: -10.0%

What do the screens show for `COC(=O)c1ccc(CSc2nnc(C)n2N)o1`?
DT40 TDP1 no CPT: -25.9%; TGFb inhibitor: 1.3%; HT1080-NT tox: 4.5%; HT1080 IDH1KD tx: 5.3%; TDP1 cell CPT: 6.1%; HepG2 tox: 14.1%

How did CC(=O)Nc1ccc(C(=O)OCC(=O)Nc2c(C)n(C)n(-c3ccccc3)c2=O)cc1 do in these assays?
DT40 TDP1 no CPT: 21.7%; TGFb inhibitor: -5.0%; HT1080-NT tox: -2.3%; HT1080 IDH1KD tx: -2.8%; TDP1 cell CPT: 7.7%; HepG2 tox: -2.6%

Results for COc1ccc(N(CC(=O)N2CCc3ccccc32)S(=O)(=O)c2c(C)nn(C)c2C)cc1 ?
DT40 TDP1 no CPT: inconclusive; TGFb inhibitor: -7.4%; HT1080-NT tox: -1.8%; HT1080 IDH1KD tx: -10.2%; TDP1 cell CPT: inconclusive; HepG2 tox: -4.6%

What do the screens show for `CC(C)(C)OC[C@H](NC(=O)c1[nH]cnc1C(=O)Nc1ccccc1F)C(=O)OC(C)(C)C`?
DT40 TDP1 no CPT: 20.6µM*; TGFb inhibitor: inconclusive; HT1080-NT tox: inconclusive; HT1080 IDH1KD tx: inconclusive; TDP1 cell CPT: 20.6µM*; HepG2 tox: 20µM*

How did COc1cc(/C=C/C(=O)OCC(=O)NCc2ccco2)ccc1O do in these assays?
DT40 TDP1 no CPT: 16.4µM*; TGFb inhibitor: inconclusive; HT1080-NT tox: -14.7%; HT1080 IDH1KD tx: -19.1%; TDP1 cell CPT: 20.6µM*; HepG2 tox: 14.2%

How did O=C(Cn1c(=O)nc(-c2ccccc2)c2cc(Cl)ccc21)N1CCN(c2ccc(F)cc2)CC1 do in these assays?
DT40 TDP1 no CPT: -13.0%; TGFb inhibitor: -4.4%; TDP1 cell CPT: 15.7%; HepG2 tox: -0.5%

How did Clc1ccccc1CSc1nc(NCCc2ccccc2)c2ccccc2n1 do in these assays?
DT40 TDP1 no CPT: 13µM*; TGFb inhibitor: -2.1%; TDP1 cell CPT: inconclusive; HepG2 tox: -17.3%

Results for O=C1NC[C@H](Cc2ccc(O)cc2)N(C[C@H]2CCCN2C[C@H](Cc2ccc(O)cc2)N2C[C@H](Cc3ccc(O)cc3)N(CCc3ccccc3)C(=O)C2=O)C1=O ?
DT40 TDP1 no CPT: -0.3%; TGFb inhibitor: -24.7%; HT1080-NT tox: 12.9%; HT1080 IDH1KD tx: 4.7%; TDP1 cell CPT: -14.2%; HepG2 tox: -1.8%

How did COc1cccc(-c2cnc3c(NC(C)=O)cc(-c4cccc(C(=O)N(C)C)c4)cn23)c1 do in these assays?
DT40 TDP1 no CPT: inconclusive; TGFb inhibitor: 4.0%; HT1080-NT tox: 23.1%; HT1080 IDH1KD tx: 18.5%; TDP1 cell CPT: inconclusive; HepG2 tox: -24.6%

What do the screens show for `Cc1cccc(NC(=O)Cn2c(=O)n(CCc3ccccc3)c(=O)c3sc4ccccc4c32)c1`?
DT40 TDP1 no CPT: 23.1µM*; TGFb inhibitor: -27.7%; TDP1 cell CPT: 16.4µM*; HepG2 tox: -16.6%

How did O=C(CN1CCc2ccccc2C1)Nc1cc(S(=O)(=O)N2CCOCC2)ccc1N1CCOCC1 do in these assays?
DT40 TDP1 no CPT: 23.1µM*; TGFb inhibitor: -12.3%; HT1080-NT tox: -0.9%; HT1080 IDH1KD tx: -4.1%; TDP1 cell CPT: 9.2µM*; HepG2 tox: 5.4%

Results for COc1ccc2cc([C@H](C)CO)ccc2c1 ?
DT40 TDP1 no CPT: -13.4%; TDP1 cell CPT: 13.3%

Results for O=C(Nc1ccc(F)c(Cl)c1)c1cc(C2CCCCN2C(=O)c2cccs2)on1 (stereo unspecified) ?
DT40 TDP1 no CPT: 7.31µM*; TGFb inhibitor: inconclusive; HT1080-NT tox: -21.1%; HT1080 IDH1KD tx: -9.0%; TDP1 cell CPT: 16.4µM*; HepG2 tox: -15.3%

Results for CCOc1ccc(OCC)c(NC(=O)CCc2nc3cccnc3n2Cc2cccs2)c1 ?
DT40 TDP1 no CPT: 16.4µM*; TGFb inhibitor: -9.9%; TDP1 cell CPT: inconclusive; HepG2 tox: -29.9%

Results for Nc1ncnc2c1ncn2[C@@H]1O[C@H](COP(=O)(O)OP(=O)(O)OC[C@H]2OC(O)[C@H](O)[C@@H]2O)[C@@H](O)[C@H]1O (stereo partly specified) ?
DT40 TDP1 no CPT: inconclusive; TDP1 cell CPT: -19.8%

How did CCc1ccc(CNC(=O)C2CCN(C(=O)N3CC(CC)Oc4ccc(C)cc43)CC2)cc1 (stereo unspecified) do in these assays?
DT40 TDP1 no CPT: 20.6µM*; TGFb inhibitor: -18.4%; TDP1 cell CPT: 20.6µM*; HepG2 tox: -19.7%

What do the screens show for `O=C(Nc1ccccc1)c1cc(C2CCCN(C(=O)C/C=C/c3ccccc3)C2)on1` (stereo unspecified)?
DT40 TDP1 no CPT: 20.6µM*; TGFb inhibitor: -8.2%; HT1080-NT tox: -26.4%; HT1080 IDH1KD tx: -9.6%; TDP1 cell CPT: inconclusive; HepG2 tox: -34.9%

How did Cc1cc(NC(=O)CSCC(=O)Nc2nc3ccccc3[nH]2)no1 do in these assays?
DT40 TDP1 no CPT: 16.4%; TGFb inhibitor: 0.0%; HT1080-NT tox: 9.8%; HT1080 IDH1KD tx: 7.0%; TDP1 cell CPT: 9.6%; HepG2 tox: 2.2%
